Calls of active or inactive are those of the source. The calls were made as follows: active = hit-call score of the fitted dose curve at least 0.9, where 1 is the maximum; inactive = score below 0.9.
What was measured:
Details in all cases: mRNA level, 48 h; actives raise or lower the signal
[1] = read-out: Cytochrome P450 (CYP24A1), CYP24A1 (gene 1591); assay: LTEA_HepaRG_CYP24A1: Life Technologies and Expression Analysis (LTEA) Assay for Cytochrome P450 (CYP24A1) using HepaRG (AID 2283478)
In short: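 Gene expression of CYP24A1 by TaqMan qRT-PCR in HepaRG after 48 h treatment, highest concentration 100 uM; activity fitted in both directions relative to DMSO vehicle.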

[2] = read-out: Cytochrome P450 (CYP1A2), CYP1A2 (gene 1544); assay: LTEA_HepaRG_CYP1A2: Life Technologies and Expression Analysis (LTEA) Assay for Cytochrome P450 (CYP1A2) using HepaRG (AID 2283479)
In short: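 In duplicate wells, HepaRG cultures maintained in 0.5% DMSO were treated 48 h across an 8-point, half-log series topping at 100 uM; phenobarbital (1 mM) served as induction control. Expression was read by qRT-PCR.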

[3] = read-out: cysteine-aspartic acid protease (CASP8), CASP8 (gene 841); assay: LTEA_HepaRG_CASP8: Life Technologies and Expression Analysis (LTEA) Assay for cysteine-aspartic acid protease (CASP8) using HepaRG (AID 2283480)
In short: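 HepaRG, 48 h exposure, duplicate wells; 8 conc, half-log from 100 uM, 0.5% DMSO. Serum-free induction medium. CASP8 mRNA by TaqMan qRT-PCR, norm. ACTB/GAPDH/POLR2A; gain/loss fitted vs DMSO.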

[4] = read-out: Cytochrome P450 2C19 (Homo sapiens) (UniProt P33261); assay: LTEA_HepaRG_CYP2C19: Life Technologies and Expression Analysis (LTEA) Assay for CYP2C19 using HepaRG (AID 2283482)
In short: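 Endpoint: CYP2C19 mRNA change, bidirectional fit vs 0.5% DMSO. Cells: HepaRG, 48 h exposure, eight-point series topping at 100 uM. Quantitation: qRT-PCR normalized to ACTB, GAPDH, POLR2A.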

CYP2C9 (gene 1559) = assay: LTEA_HepaRG_CYP2C9: Life Technologies and Expression Analysis (LTEA) Assay for CYP2C9 using HepaRG (AID 2283484)
In short: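 Cells plated 48 h, switched to serum-free induction medium, then treated in duplicate for 48 h at eight concentrations (max 100 uM, 0.5% DMSO). RNA then analysed by qRT-PCR for CYP2C9; curves fitted in both directions relative to DMSO.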

CYP2E1 (gene 1571) = assay: LTEA_HepaRG_CYP2E1: Life Technologies and Expression Analysis (LTEA) Assay for CYP2E1 using HepaRG (AID 2283485)
In short: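 Differentiated HepaRG cells were treated in duplicate for 48 h with chemicals in 0.5% DMSO, from 100 uM downward in half-log dilutions. RNA was then analysed by qRT-PCR for CYP2E1 induction or loss.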

CYP4A11 (gene 1579) = assay: LTEA_HepaRG_CYP4A11: Life Technologies and Expression Analysis (LTEA) Assay for CYP4A11 using HepaRG (AID 2283486)
In short: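 Human hepatic HepaRG cultures receive duplicate 48 h exposures across a concentration-response series topping at 100 uM. Expression changes in CYP4A11 are measured by qRT-PCR relative to DMSO controls.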

[5] = read-out: Cytochrome P450 3A4 (Homo sapiens) (UniProt P08684); assay: LTEA_HepaRG_CYP3A4: Life Technologies and Expression Analysis (LTEA) Assay for CYP3A4 using HepaRG (AID 2283487)
In short: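 Differentiated HepaRG cells in serum-free induction medium exposed in duplicate for 48 h to 8 half-log concentrations up to 100 uM in 0.5% DMSO. CYP3A4 mRNA measured by qRT-PCR normalized to ACTB, GAPDH and POLR2A; bidirectional fit versus DMSO.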

[6] = read-out: DNA damage-inducible transcript 3 (DDIT3), DDIT3 (gene 1649); assay: LTEA_HepaRG_DDIT3: Life Technologies and Expression Analysis (LTEA) Assay for DNA damage-inducible transcript 3 (DDIT3) using HepaRG (AID 2283488)
In short: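 Changes in DDIT3 transcript, in either direction relative to 0.5% DMSO vehicle, were quantified by TaqMan qRT-PCR after 48 h chemical exposure of HepaRG cells at 8 concentrations, maximum 100 uM.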

[7] = read-out: Pro-epidermal growth factor (Homo sapiens) (UniProt P01133); assay: LTEA_HepaRG_EGF: Life Technologies and Expression Analysis (LTEA) Assay for Epidermal growth factor (EGF) using HepaRG (AID 2283489)
In short: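 Concentration-response mRNA assay: HepaRG cells dosed 48 h (max 100 uM, 0.5% DMSO), EGF measured by qRT-PCR and normalized to ACTB/GAPDH/POLR2A.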

[8] = read-out: Early growth response protein 1 (EGR1) transcription factor, EGR1 (gene 1958); assay: LTEA_HepaRG_EGR1: Life Technologies and Expression Analysis (LTEA) Assay for Early growth response protein 1 (EGR1) transcription factor using HepaRG (AID 2283490)
In short: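 Read-out is EGR1 mRNA level by qRT-PCR, normalized to three housekeeping genes and analysed for gain or loss of signal against 0.5% DMSO. Source cells: human HepaRG, treated 48 h at up to 100 uM in half-log dilutions.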

[9] = read-out: Ezrin (EZR), EZR (gene 7430); assay: LTEA_HepaRG_EZR: Life Technologies and Expression Analysis (LTEA) Assay for Ezrin (EZR) using HepaRG (AID 2283491)
In short: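 Differentiated human HepaRG cells, 48 h after plating, were exposed in serum-free induction medium for 48 hours to eight half-log concentrations up to 100 uM in 0.5% DMSO. EZR mRNA was measured by TaqMan qRT-PCR, normalized to ACTB, GAPDH and POLR2A, and fitted bidirectionally against DMSO.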

[10] = read-out: Cytochrome P450 3A7 (Homo sapiens) (UniProt P24462); assay: LTEA_HepaRG_CYP3A7: Life Technologies and Expression Analysis (LTEA) Assay for CYP3A7 using HepaRG (AID 2283492)
In short: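 qRT-PCR of CYP3A7 in HepaRG lysates after 48 h treatment; concentration-response (8 points, max 100 uM) analysed bidirectionally relative to 0.5% DMSO controls.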

CYP3A5 (gene 1577) = assay: LTEA_HepaRG_CYP3A5: Life Technologies and Expression Analysis (LTEA) Assay for CYP3A5 using HepaRG (AID 2283493)
In short: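 mRNA induction or loss of CYP3A5 assessed in HepaRG after 48 h dosing, 100 uM top concentration, duplicate wells; TaqMan qRT-PCR with ACTB, GAPDH, POLR2A normalization; 0.5% DMSO as negative control.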

[11] = read-out: Fatty Acid-Binding Protein 1 (FABP1), FABP1 (gene 2168); assay: LTEA_HepaRG_FABP1: Life Technologies and Expression Analysis (LTEA) Assay for Fatty Acid-Binding Protein 1 (FABP1) using HepaRG (AID 2283494)
In short: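 HepaRG, 48 h post-plating switched to serum-free induction medium, then dosed 48 h (duplicate, 8 pts, ≤100 uM, 0.5% DMSO). RNA → Fluidigm TaqMan qRT-PCR, FABP1 normed to ACTB/GAPDH/POLR2A. Bidirectional curve fit vs DMSO.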

[12] = read-out: Cytochrome P450 4A22 (Homo sapiens) (UniProt Q5TCH4); assay: LTEA_HepaRG_CYP4A22: Life Technologies and Expression Analysis (LTEA) Assay for Cytochrome P450 4A22 (CYP4A22) using HepaRG (AID 2283495)
In short: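 Concentration-response (8 points, max 100 uM, 0.5% DMSO) in human HepaRG liver cells after 48 h exposure. CYP4A22 mRNA by TaqMan qRT-PCR with housekeeping-gene normalization.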

[13] = read-out: Cytochrome P450 7A1 (Homo sapiens) (UniProt P22680); assay: LTEA_HepaRG_CYP7A1: Life Technologies and Expression Analysis (LTEA) Assay for Cytochrome P450 7A1 (CYP7A1) using HepaRG (AID 2283496)
In short: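 Gene expression endpoint in human HepaRG liver cells treated for 48 h with test chemicals (up to 100 uM, 0.5% DMSO). Values come from bidirectional concentration-response fitting versus DMSO.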

CYP2C8 (gene 1558) = assay: LTEA_HepaRG_CYP2C8: Life Technologies and Expression Analysis (LTEA) Assay for CYP2C8 using HepaRG (AID 2283483)
In short: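 CYP2C8 mRNA induction or loss, by qRT-PCR normalized to ACTB/GAPDH/POLR2A, is read in HepaRG cells after 48 h treatment. Concentrations run from 100 uM down in half-log dilutions, with 0.5% DMSO as vehicle and baseline.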

[14] = read-out: Glutathione S-Transferase (GSTA2), GSTA2 (gene 2939); assay: LTEA_HepaRG_GSTA2: Life Technologies and Expression Analysis (LTEA) Assay for Glutathione S-Transferase (GSTA2) using HepaRG (AID 2283497)
In short: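 HepaRG, 48 h dosing, 8-pt half-log CRC from 100 uM, 0.5% DMSO vehicle, n=2; RNA → Fluidigm TaqMan qRT-PCR; GSTA2 vs ACTB/GAPDH/POLR2A; gain/loss fit vs DMSO.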

Measured: AC50

Cytochrome P450 3A7 (Homo sapiens), sequence (P24462 whole entry, looked up): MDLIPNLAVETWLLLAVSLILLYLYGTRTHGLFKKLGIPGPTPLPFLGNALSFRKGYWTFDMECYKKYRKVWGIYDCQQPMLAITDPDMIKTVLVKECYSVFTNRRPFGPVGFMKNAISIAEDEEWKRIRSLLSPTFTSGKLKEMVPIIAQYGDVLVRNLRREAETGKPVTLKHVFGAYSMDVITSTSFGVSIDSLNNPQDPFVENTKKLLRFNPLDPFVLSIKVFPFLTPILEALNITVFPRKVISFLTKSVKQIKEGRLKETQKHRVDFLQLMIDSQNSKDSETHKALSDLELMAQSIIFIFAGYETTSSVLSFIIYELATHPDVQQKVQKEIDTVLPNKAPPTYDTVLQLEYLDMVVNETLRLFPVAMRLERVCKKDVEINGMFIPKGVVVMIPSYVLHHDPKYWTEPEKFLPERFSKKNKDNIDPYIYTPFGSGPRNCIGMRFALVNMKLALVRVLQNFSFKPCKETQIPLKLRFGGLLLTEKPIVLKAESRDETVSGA
Cytochrome P450 2C19 (Homo sapiens), sequence (P33261 whole entry, looked up): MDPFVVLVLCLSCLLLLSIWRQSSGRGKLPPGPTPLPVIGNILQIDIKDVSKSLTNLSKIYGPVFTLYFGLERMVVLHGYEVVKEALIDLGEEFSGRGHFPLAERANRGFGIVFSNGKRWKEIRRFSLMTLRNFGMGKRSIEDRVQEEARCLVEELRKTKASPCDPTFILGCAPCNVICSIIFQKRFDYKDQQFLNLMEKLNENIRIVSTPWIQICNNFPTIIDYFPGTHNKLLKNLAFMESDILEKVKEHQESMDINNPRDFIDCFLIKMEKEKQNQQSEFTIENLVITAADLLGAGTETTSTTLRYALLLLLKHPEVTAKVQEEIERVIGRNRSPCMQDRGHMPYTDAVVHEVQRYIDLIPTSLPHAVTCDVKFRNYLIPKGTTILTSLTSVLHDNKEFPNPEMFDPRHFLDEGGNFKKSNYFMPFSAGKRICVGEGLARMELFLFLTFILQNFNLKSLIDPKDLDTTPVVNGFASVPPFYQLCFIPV
Cytochrome P450 3A4 (Homo sapiens), sequence (P08684 whole entry, looked up): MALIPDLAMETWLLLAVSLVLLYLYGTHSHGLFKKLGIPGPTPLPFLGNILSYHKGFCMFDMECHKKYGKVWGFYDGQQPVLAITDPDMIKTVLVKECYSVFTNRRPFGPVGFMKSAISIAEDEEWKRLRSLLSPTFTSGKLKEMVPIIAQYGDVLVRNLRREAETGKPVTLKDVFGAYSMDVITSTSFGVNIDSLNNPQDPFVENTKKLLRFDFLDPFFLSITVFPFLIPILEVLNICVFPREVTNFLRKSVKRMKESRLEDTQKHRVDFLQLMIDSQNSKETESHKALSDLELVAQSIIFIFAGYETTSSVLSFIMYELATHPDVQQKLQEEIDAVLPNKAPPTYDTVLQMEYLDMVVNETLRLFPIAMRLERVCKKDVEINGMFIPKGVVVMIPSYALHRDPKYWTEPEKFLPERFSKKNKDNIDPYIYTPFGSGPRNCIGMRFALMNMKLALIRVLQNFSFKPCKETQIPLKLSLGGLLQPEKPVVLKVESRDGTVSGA

CC(=O)OC/C=C(\C)CCC=C(C)C
not listed: CYP2C8 (gene 1558) | [14]
inactive: all other assays above

Oc1ccc2c(c1)OC[C@@H](N1CCC(O)(c3ccc(F)cc3)CC1)[C@H]2O
not listed: [4] | CYP2C9 (gene 1559)
inactive: all other assays above

CCCCCCCCCCCCCCCC
active: [2] 50 µM
not listed: [4] | CYP2C9 (gene 1559) | CYP2C8 (gene 1558) | [14]
inactive: all other assays above

C=CCOC(=O)c1ccccc1C(=O)OCC=C
not listed: [4]
inactive: all other assays above

CC(C)(C)c1cc(O)c(C(C)(C)C)cc1O
active: [3] 81.1 µM | [6] 50 µM | [8] 50 µM | [11] 94.3 µM | [14] 77.8 µM
inactive: [7] | [9]

CCCc1cc(=O)[nH]c(=S)[nH]1
active: [2] 23.7 µM
not listed: CYP2C9 (gene 1559) | CYP2C8 (gene 1558)
inactive: all other assays above

NCCO
not listed: [4] | CYP2C9 (gene 1559) | [14]
inactive: all other assays above

Clc1cc(Cl)c(Cl)cc1Cl
not listed: CYP2C8 (gene 1558)
inactive: all other assays above

Reference: PubChem BioAssay (EPA / NIEHS)
